We go through 98 compounds from PubChem BioAssay AID372 (MTDP, 2006).

SMILES strings stand for the structures. The campaign covered roughly 100,000 compounds. About 770 (0.77%) were called active. Rule as the data show it: active = inhibition above about 50%; inactive = the rest. The list comes from a sample in which actives are over-represented; it also holds similar structures and randomly drawn compounds.

The target in the assay is Gag-Pol polyprotein (Human immunodeficiency virus type 1 group M subtype B (isolate HXB2)) (UniProt P04585). The assay can be described thus: RNase H inhibition, HIV 1 Gag Pol polyprotein, FRET biochemical assay, screening (AID 372). Particulars: HIV-1 RT RNase H, FRET RNA/DNA substrate fluorescence; at 10 µM; hits give high values.
For `Cc1ccc(S(=O)(=O)N(c2ccc(Br)cc2F)S(=O)(=O)c2ccc(C)cc2)cc1`, the inhibition (in general, the share of the control response that was lost under treatment) is 16% (inactive).
As for `Cc1oc(C(=O)O)cc1CSc1nc2ccccc2[nH]1`, the inhibition is 5% (inactive).
Next, `CCOC(=O)C1=C(C)NC2=C(C(=O)CC(c3ccc(OC)cc3)C2)C1c1ccc(O)cc1` (stereo not drawn): 11% (inactive); `O=C(Nc1ccc(Br)cc1)C1C2/C=C\CCCCC21` (stereo not drawn): 9% (inactive); `CC1=C/C(=N/S(=O)(=O)c2ccc(C)cc2)C=C(Cl)C1=O`: 17% (inactive).
Turning to `CCOc1ccc(C(=O)NCc2cccnc2)cc1Br`, the inhibition is 0% (inactive).
The value for `CCc1ccc2[nH]c3nc(NN)nnc3c2c1` was 5% (inactive); that for `O=C(NNC(=O)c1cccc(C(=O)NNC(=O)c2ccc(Br)cc2)c1)c1ccc(Br)cc1` was 53% (active); that for `O=C1NC(=S)NC(=O)C1=Cc1ccc(OCc2cccc3ccccc23)c(Br)c1` was 54% (active).
The value for `O=C(/C=C/c1ccco1)Nc1cccc(-c2nc3ccccc3o2)c1` was 10% (inactive); that for `O=C(CSCc1cccc(Br)c1)N=Nc1c(O)[nH]c2ccccc12` was 16% (inactive); that for `CCOc1ccc(C(=O)Nc2cccc(NC(=O)c3ccccc3)c2)cc1[N+](=O)[O-]` was 0% (inactive).
In the case of `CCOc1cc(C)cc2oc(=O)c(Cc3ccccc3)c(C)c12`, the inhibition is 46% (inactive).
Consider `CN(C)c1ccc(C(c2c[nH]c3ccccc23)c2c[nH]c3ccccc23)cc1`, for which the inhibition was 23% (inactive).
With `O=C(Nc1ccc(-c2noc(-c3ccccc3F)n2)cc1)c1cccs1`, the inhibition was 10% (inactive).
With `O=C(COc1ccc2ccccc2c1)N/N=C\c1cc(O)c(O)c(Br)c1`, the inhibition was 73% (active).
In the case of `O=C(Nc1ncc(S(=O)(=O)c2ccc([N+](=O)[O-])cc2)s1)c1ccccc1Cl`, the inhibition is 54% (active).
With `NNC(=O)c1cc(C(=O)O)nc2ccc(Br)cc12`, the inhibition is 6% (inactive).
Turning to `COc1ccc(-c2ccc(/C=N/n3cnnc3)o2)c([N+](=O)[O-])c1`, the inhibition was 14% (inactive).
The value for `O=C1NC(=Nc2ccc(O)cc2)S/C1=C/C(Cl)=C/c1ccc([N+](=O)[O-])cc1` was 0% (inactive); that for `O=C(Cc1ccc(Cl)cc1)Nc1ccc2oc(-c3ccccc3Br)nc2c1` was 24% (inactive).
For the compound `Cc1ccc(N2NC(=O)/C(=C/c3ccc(O)c(O)c3)C2=O)cc1`, the inhibition was 51% (active).
Turning to `Cc1cc(C)cc(OCCOc2cccc(/C=C3\SC(=S)NC3=O)c2)c1`, the inhibition is 45% (inactive).
Next, `Cc1ccc(N[C@H]2OC[C@H](O)[C@H](O)[C@H]2O)cc1[N+](=O)[O-]`: 6% (inactive).
Consider `COc1ccc(-n2cnc(N)c2C(=O)c2cccc([N+](=O)[O-])c2)cc1`, for which the inhibition is 1% (inactive).
With `Cc1cc(I)ccc1NC(=O)c1ccc(-c2ccccc2[N+](=O)[O-])o1`, the inhibition was 49% (inactive).
Next, `Cn1c(-c2nc3ccccc3n2C)nc2ccccc21`: 13% (inactive); `CC(=O)Oc1ccc(C(=O)Nc2cccc([N+](=O)[O-])c2C)cc1`: 6% (inactive).
The value for `O=C1/C(=C/c2cccc(O)c2)SC(=S)N1c1ccc(O)cc1` was 26% (inactive); that for `COc1ccc(-c2nc3ccc(Cc4ccc5nc(-c6ccc(OC)cc6)c(-c6ccc(OC)cc6)nc5c4)cc3nc2-c2ccc(OC)cc2)cc1` was 55% (active); that for `COc1ccc2ccccc2c1/C=N/NC(=O)c1ccccc1C` was 13% (inactive).
Next, `CCN1C(=O)/C(=C\c2cc(OC)ccc2O)SC1=S`: 24% (inactive); `Cc1ccc(OCCOc2ccc(Br)cc2/C=C2\SC(=S)NC2=O)c(C)c1`: 46% (inactive).
Consider `CC(=O)Oc1ccc(-c2cccc(C(=O)Nc3ccccc3Cl)c2)cc1`, for which the inhibition is 16% (inactive).
With `Cc1cc(NS(=O)(=O)c2ccc(NC(=O)c3cc(Cl)cc(Cl)c3)cc2)no1`, the inhibition was 0% (inactive).
The value for `CNC(=O)c1ccc(N(C)S(=O)(=O)c2ccccc2)cc1` was 2% (inactive); that for `O=C(Nc1cnc2ccccc2c1)C1COc2ccccc2O1` (stereo not drawn) was 3% (inactive).
Next, `N#Cc1cnn(-c2ccc3ccccc3c2)c1N`: 5% (inactive).
The value for `COc1cccc(C(=O)Nc2ccc(O)c(-c3nc4cc(C)ccc4o3)c2)c1` was 5% (inactive); that for `Cc1cc(Br)ccc1N1C(=O)/C(=C/c2cccs2)C(=O)NC1=S` was 16% (inactive); that for `O=C(CSc1nc2ccc(N3C(=O)c4ccccc4C3=O)cc2s1)c1ccccc1` was 8% (inactive).
Regarding `CC(C)c1ccccc1OCCCN1CCCC1`, the inhibition is 3% (inactive).
Turning to `CCOc1ccccc1N1COc2ccc3ccccc3c2C1`, the inhibition is 14% (inactive).
The value for `COc1ccc2c(c1)C1C=CCC1C(C(=O)O)N2` (stereo not drawn) was 25% (inactive).
On to `O=C1N=c2ccc(Cl)cc2=C1c1sc(=O)n(-c2ccccc2)c1O`, for which the inhibition is 42% (inactive).
The value for `CC1=NN(c2nc(-c3ccc(F)cc3)cs2)C(=O)/C1=C\c1ccc2c(c1)OCO2` was 58% (active).
Next, `CN=C(Nc1ccc2c(c1)OCO2)SC1CC(=O)N(c2ccc(Cl)cc2)C1=O` (stereo not drawn): 12% (inactive).
With `O=C(NC(=S)Nc1cc(Cl)c(Cl)cc1Cl)c1ccc(Cl)cc1`, the inhibition is 54% (active).
Next, `COc1ccc(OC)c(C2NC(=S)NC(C)=C2C(=O)Nc2ccc(C)c(Cl)c2)c1` (stereo not drawn): 15% (inactive); `CCOC(=O)C1=C(C)N=c2s/c(=C\c3ccc(-c4ccc(Cl)c(Cl)c4)o3)c(=O)n2C1c1ccc(OC)c(OC)c1` (stereo not drawn): 9% (inactive); `CC1(C)CC(=O)C(C=NC2CCCCCCC2)=C(O)C1`: 3% (inactive).
Regarding `CCCCc1ccc(/C(C)=N/Nc2cc(-n3cc(C)cn3)ncn2)cc1`, the inhibition is 0% (inactive).
As to `O=C(Nc1ccc(N2CCOCC2)c(Cl)c1)c1cc([N+](=O)[O-])ccc1Cl`, the inhibition was 24% (inactive).
With `COc1cc(/C=C2/C(=O)NN(c3ccc(Cl)cc3)C2=O)ccc1O`, the inhibition was 23% (inactive).
`C=CCN(CC=C)CC(O)CN1C(=O)NC(C)(C)C1=O` (stereo not drawn): the inhibition was 3% (inactive).
The value for `Cc1ccc(Sc2ccc(/C=C(\C#N)C(=O)NCc3ccccc3)o2)cc1` was 50% (active); that for `CCCCCC/C(=N\NC(=O)c1ccncc1)c1ccccc1` was 5% (inactive).
As to `CC1=NN(c2nc(-c3ccc(Br)cc3)cs2)C(=O)/C1=C\c1ccc2c(c1)OCO2`, the inhibition is 40% (inactive).
With `CC(C)(C)c1ccc(Oc2ccc3noc4c3c2C(=O)c2ccccc2-4)cc1`, the inhibition is 50% (active).
In the case of `CC(=O)C1=C(O)C(=O)N(Cc2ccccc2)C1c1ccc([N+](=O)[O-])cc1` (stereo not drawn), the inhibition is 12% (inactive).
Next, `CCn1c2ccccc2c2cc(NC(=O)COc3ccccc3Cl)ccc21`: 7% (inactive); `O=C(COc1ccccc1Br)N/N=C/c1ccccc1`: 3% (inactive); `O=C(N=Nc1c(O)[nH]c2ccc(Br)cc12)C1COc2cc3ccccc3cc2O1` (stereo not drawn): 4% (inactive).
As for `Cc1ccc(SCCNC(=O)CN(c2ccccc2F)S(=O)(=O)c2ccccc2)cc1`, the inhibition was 10% (inactive).
On to `O=C(/C=C/c1cccc([N+](=O)[O-])c1)Nc1ccc2oc(-c3ccccc3)nc2c1`, for which the inhibition is 31% (inactive).
The value for `CCOC(=O)C1=C(C)N=c2s/c(=C/c3ccc(-c4cccc(Cl)c4)o3)c(=O)n2C1c1ccc(OC)c(OC)c1` (stereo not drawn) was 52% (active).
In the case of `Cc1ccc2nc(-c3ccc(NC(=O)c4cccc(F)c4)cc3)sc2c1`, the inhibition was 43% (inactive).
Next, `O=C(N/N=C/c1ccc(O)c(O)c1O)c1ccc(Cl)cc1Cl`: 61% (active); `COc1ccc(OC)c(/C=C2\SC(N3CCCCCC3)=NC2=O)c1`: 11% (inactive); `O=C1NC(=S)S/C1=C/c1ccc(O)c(Br)c1`: 3% (inactive).
Regarding `CCOC(=O)c1cc(-c2ccccc2)sc1NC(=O)c1ccc([N+](=O)[O-])cc1`, the inhibition is 22% (inactive).
The value for `COc1ccc(C2CC(C(F)(F)F)n3nc(C(=O)Nc4cc(OC)c(Cl)cc4OC)c(Cl)c3N2)cc1` (stereo not drawn) was 14% (inactive); that for `CCOc1ccc(NC(=S)NC(=O)/C=C/c2ccc(OC)cc2)c([N+](=O)[O-])c1` was 60% (active).
The value for `CCOC(=O)C1=C(C)N(C)C(=O)NC1c1ccc2c(c1)OCO2` (stereo not drawn) was 7% (inactive); that for `Cc1cc2c(cc1C)CN(c1cccc(C(=O)N/N=C/c3ccc(O)c(O)c3)c1)C2` was 62% (active); that for `CC(=O)Nc1ccc(N2C(=O)c3cccc4c(C(=O)c5ccccc5)ccc(c34)C2=O)cc1` was 20% (inactive).
Take `Cc1cccc2c1[nH]c1nc(N/N=C\c3ccc(O)c(O)c3)nnc12`: the inhibition is 54% (active).
The value for `O=C(O)c1ccc(N/N=C/c2c(Cl)ccc(Cl)c2Cl)cc1` was 51% (active); that for `O=C(O)Cn1cc(/C=C2/C(=O)NC(=O)N(c3ccccc3F)C2=O)c2ccccc21` was 10% (inactive); that for `CCOC(=O)c1ccc(NC(=O)Nc2nc(-c3ccccc3)cs2)cc1` was 0% (inactive).
As to `O=C(Nc1cccc(C(F)(F)F)c1)c1cc([N+](=O)[O-])ccc1Cl`, the inhibition was 7% (inactive).
In the case of `O=C(NC(=S)Nc1ccc(Br)cc1)c1ccc(Cl)cc1`, the inhibition was 1% (inactive).
Take `O/N=C1\CCCc2c1nc(-c1ccc(F)cc1)n2O`: the inhibition was 0% (inactive).
The value for `CC(NC(=O)CSCc1ccccc1Cl)c1ccccc1` (stereo not drawn) was 54% (active); that for `COc1cccc(/C=C2\N=C(c3cccs3)OC2=O)c1OC` was 8% (inactive).
Take `COc1ccccc1OCCOc1ccc(C=NNC(=S)Nc2ccccc2)cc1OC`: the inhibition was 5% (inactive).
Next, `COc1nc(Nc2ccccc2)nc(NC(C)(C)C)n1`: 7% (inactive); `O=C1OC(c2ccccc2)=C/C1=C\c1c(Cl)cccc1Cl`: 50% (active).
As to `COc1cccc(OC)c1OCC(O)CN1CCC(CN2C(=O)c3cccc4cccc(c34)C2=O)CC1` (stereo not drawn), the inhibition is 19% (inactive).
Next, `CCOc1ccc(C(=O)NC(=S)Nc2ccc(C)cc2)cc1Br`: 11% (inactive); `COc1ccc(/C=N/Nc2ccc([N+](=O)[O-])cc2)cc1Br`: 7% (inactive); `Cc1ccc(N=Cc2ccc(OC3CSC3)cc2)cc1C`: 8% (inactive).
On to `O=C1NC(=O)C(=Cc2ccccc2OCc2ccccc2F)C(=O)N1`, for which the inhibition is 4% (inactive).
Next, `COc1ccc(OC)c(C2NC(=S)NC(C)=C2C(=O)OCCOc2ccccc2)c1` (stereo not drawn): 50% (active).
The value for `S=C(Nc1cccc2ccccc12)N1CCN(C(c2ccccc2)c2ccccc2)CC1` was 5% (inactive); that for `O=C(N/N=C/c1ccc(Cl)c([N+](=O)[O-])c1)c1cc2ccccc2o1` was 59% (active); that for `CCCCCOC(=O)C1=C(C)NC(=O)NC1c1ccc(Br)cc1` (stereo not drawn) was 20% (inactive).
The value for `O=C(Cc1ccc(Cl)cc1)Nc1ccc2nn(-c3ccc(F)cc3)nc2c1` was 41% (inactive).
